We go through 7 compounds from PubChem BioAssay (Tox21).

A short description of assay [1]: Nuclear factor erythroid 2-related factor 2/antioxidant responsive element (Nrf2/ARE) small molecule agonists: qHTS cell viability counter screen in human keratinocytes (AID 1919968; active means well fitted curve in the direction sought with a large enough effect in the repeat runs; an effect the other way counts as inactive or inconclusive; further: nearly all actives have a fitted effect of over 55% in size). Summed up: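 Seed 1,500 KeratinoSens cells per well, then incubate 5 h at 37 C/5% CO2. Add compounds in DMSO and incubate 23 h. Add CellTiter-Fluor, wait 1 h and read fluorescence.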
On the technique in general: qHTS replaces the single test concentration by a dilution series.

Assay [2] can be described thus: Nuclear factor erythroid 2-related factor 2/antioxidant responsive element (Nrf2/ARE) small molecule agonists: luciferase reporter gene qHTS assay in human keratinocytes (AID 1919969; further: nearly all actives have a fitted effect of over 35% in size; further: potency means the concentration at half of the fitted maximal effect). (In general: A reporter such as luciferase makes a cellular process visible.)
The target in assay [3] is Gonadotropin-releasing hormone receptor (Homo sapiens) (UniProt P30968). As to the kind of experiment: Human gonadotropin-releasing hormone receptor (GnRHR) small molecule agonists, calcium flux assay in GnRHR-HEK293 cells (AID 1920063). Further: nearly all actives have a fitted effect of over 35% in size. Summed up: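 Cells: HEK293 stably expressing human GnRHR. Steps: overnight (18 h) culture, 1 h calcium dye loading at 37 C, compound addition, kinetic fluorescence read at 480/540 nm. Each compound tested at 15 concentrations in triplicate.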
Gonadotropin-releasing hormone receptor (Homo sapiens), sequence (P30968 whole entry, looked up): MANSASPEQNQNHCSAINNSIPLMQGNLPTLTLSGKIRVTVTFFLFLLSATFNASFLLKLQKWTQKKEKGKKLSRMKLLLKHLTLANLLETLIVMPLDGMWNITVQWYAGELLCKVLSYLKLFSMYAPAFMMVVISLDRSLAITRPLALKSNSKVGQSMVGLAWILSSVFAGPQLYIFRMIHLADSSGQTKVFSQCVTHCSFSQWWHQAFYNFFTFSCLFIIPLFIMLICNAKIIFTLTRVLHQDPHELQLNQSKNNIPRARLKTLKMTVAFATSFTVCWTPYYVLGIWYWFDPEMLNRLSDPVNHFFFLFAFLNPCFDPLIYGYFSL

In assay [4] the target is KiSS-1 receptor (Homo sapiens) (UniProt Q969F8). As to the kind of experiment: Human kisspeptin (KISS1R) small molecule agonists, calcium flux assay in KISS1R-HEK293 cells (AID 1920064; active means well fitted curve in the direction sought with a large enough effect in the repeat runs; an effect the other way counts as inactive or inconclusive). Summed up: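 Cells plated and incubated 18 h; dye added, 1 h at 37 C; compounds in DMSO pinned in; signal read at 480/540 nm every second for 3 min. Each compound tested at 15 concentrations in triplicate.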
KiSS-1 receptor (Homo sapiens), sequence (Q969F8 whole entry, looked up): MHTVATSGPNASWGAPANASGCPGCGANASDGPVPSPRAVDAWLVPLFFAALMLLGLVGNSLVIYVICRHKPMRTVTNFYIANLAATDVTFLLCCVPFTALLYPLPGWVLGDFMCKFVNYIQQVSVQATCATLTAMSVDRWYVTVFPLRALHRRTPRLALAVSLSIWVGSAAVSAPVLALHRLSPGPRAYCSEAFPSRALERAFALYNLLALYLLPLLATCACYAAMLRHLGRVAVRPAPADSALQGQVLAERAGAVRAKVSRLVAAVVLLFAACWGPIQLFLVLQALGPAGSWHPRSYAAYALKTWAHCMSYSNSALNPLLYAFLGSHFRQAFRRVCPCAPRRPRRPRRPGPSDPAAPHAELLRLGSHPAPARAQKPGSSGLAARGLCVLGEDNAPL
For orientation: A change in cytosolic calcium serves as a functional read-out for many receptors and channels.

Assay [5] is described as follows: G protein-coupled receptor (GPCR) small molecule agonists, calcium flux assay: HEK293 wild type cell line counter screen (AID 1920065). In outline:
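Counter-screen of the Tox21 10K library for non-specific calcium release: dye-loaded cells received compounds in DMSO and were monitored by kinetic fluorescence (480/540 nm, 3 min). Fifteen concentrations, run in triplicate.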

Assay [6] is described as follows: p53 small molecule agonists, cell-based qHTS assay with human liver microsomes (AID 1963577).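 Further: p53 response element beta-lactamase reporter cells with liver microsomes plus NADPH.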 Summed up:
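In this qHTS, p53 response-element beta-lactamase cells receive test compound together with a microsome/NADPH activating system (0.5 mg/mL final each) and are incubated 16 h at 37 C before LiveBLAzer fluorescence detection.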

Assay [7] is described as follows: p53 small molecule agonists, cell-based qHTS assay with rat liver microsomes (AID 1963578). Summed up: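 Agonist mode in p53RE-bla reporter cells, with compounds co-incubated 16 h at 37 C alongside 0.5 mg/mL rat liver microsomes and 0.5 mg/mL NADPH (final), followed by a 2 h LiveBLAzer detection step.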
The nature of assay [8]: p53 small molecule agonists, cell-based qHTS assay with human liver microsomes: qHTS cell viability counter screen (AID 1963579). Further: nearly all actives have a fitted effect of over 45% in size. Summed up: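 Metabolically activated exposure: compounds, human liver microsomes and NADPH (0.5 mg/mL final apiece) were added to p53RE-bla cells seeded 5 h earlier, left 16 h at 37 C, and then assessed for viability by CellTiter-Glo luminescence.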

Assay [9] in a line: p53 small molecule agonists, cell-based qHTS assay with rat liver microsomes: qHTS cell viability counter screen (AID 1963580). Further: nearly all actives have a fitted effect of over 45% in size. In outline:
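Viability is assessed in parallel with the p53 reporter read: HCT-116 p53RE-bla cells receive compounds plus rat microsomes and NADPH (0.5 mg/mL final apiece), incubate 16 h at 37 C, and then CellTiter-Glo luminescence is recorded.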

Assay [10] in a line: p53 small molecule agonists, cell-based qHTS assay: qHTS cell viability counter screen (AID 1963581). Further: nearly all actives have a fitted effect of over 45% in size. In outline:
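Cells: HCT-116 with p53 response element-driven beta-lactamase. Treatment: 16 h, 37 C, compounds in DMSO. Read: CellTiter-Glo luminescence after 30 min RT.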

The target of assay [11] is 5-hydroxytryptamine receptor 2A (Homo sapiens) (UniProt P28223). As to the kind of experiment: 5-hydroxytryptamine receptor 2A (HTR2A) small molecule agonists, cell-based qHTS assay (AID 1963587). Further: nearly all actives have a fitted effect of over 30% in size. Further: potency means the concentration at half of the fitted maximal effect. In outline:
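CHO cells stably expressing human HTR2A, plated 18 h, loaded with calcium dye 1 h at 37 C. Agonist mode: compounds added and intracellular calcium fluorescence recorded kinetically for 2 min at 1 sec intervals.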

The target in assay [12] is Muscarinic acetylcholine receptor M1 (Homo sapiens) (UniProt P11229). As to the kind of experiment: Cholinergic receptor muscarinic 1 (CHRM1) small molecule antagonists, cell-based qHTS assay (AID 1963588). Further: nearly all actives have a fitted effect of over 40% in size. In outline:
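CHRM1-CHO calcium-flux assay, antagonist mode. Cells were seeded 18 h, dye-loaded 1 h at 37 C and given compound for 5 min at RT, then acetylcholine was added at 50nM. FDSS fluorescence was read 3 min; 15 concentrations, three runs.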

Assay [13] has the same target. As to the kind of experiment: Cholinergic receptor muscarinic 1 (CHRM1) small molecule agonists, cell-based qHTS assay (AID 1963589). Further: nearly all actives have a fitted effect of over 35% in size. In outline: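 Agonist-mode qHTS in CHO cells stably carrying human muscarinic M1. Intracellular calcium is tracked by fluorescence every second after compound transfer; each compound runs at 15 concentrations in three independent runs.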

The target of assay [14] is Beta-2 adrenergic receptor (Homo sapiens) (UniProt P07550). As to the kind of experiment: Adrenergic beta2 receptor (ADRB2) small molecule antagonists, cell-based qHTS assay (AID 1963592). Further: series mostly up to about 92 µM; nearly all actives have a fitted effect of over 50% in size. In outline: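 Cells (CHO, stable ADRB2 overexpression) incubated 18-20hr at 37C; compounds added from DMSO; agonist mix (1nM isoproterenol, 100uM IBMX, 25uM Ro-20-1724) added; 0.5hr RT; d2-cAMP and anti-cAMP-cryptate added; 1hr RT; 665/615 nm read.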
Beta-2 adrenergic receptor (Homo sapiens), sequence (P07550 whole entry, looked up): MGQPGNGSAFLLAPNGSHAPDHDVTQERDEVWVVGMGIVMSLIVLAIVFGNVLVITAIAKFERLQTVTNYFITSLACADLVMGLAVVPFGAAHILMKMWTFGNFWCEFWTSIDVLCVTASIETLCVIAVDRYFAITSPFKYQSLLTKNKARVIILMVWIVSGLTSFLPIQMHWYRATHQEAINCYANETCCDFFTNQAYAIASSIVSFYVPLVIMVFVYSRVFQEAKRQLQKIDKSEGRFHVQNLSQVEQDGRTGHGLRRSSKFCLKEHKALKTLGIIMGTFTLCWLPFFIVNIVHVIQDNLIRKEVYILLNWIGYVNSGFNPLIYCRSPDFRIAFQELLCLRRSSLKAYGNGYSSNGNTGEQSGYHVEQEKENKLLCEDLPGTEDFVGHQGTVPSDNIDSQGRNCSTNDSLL

Assay [15] addresses D(2) dopamine receptor (Homo sapiens) (UniProt P14416). As to the kind of experiment: Dopamine D2 receptor (DRD2) small molecule agonists, cell-based qHTS assay (AID 1963594). Further: nearly all actives have a fitted effect of over 35% in size. In outline: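 HEK293 cells stably expressing human DRD2, pre-treated with PDE inhibitor Ro20-1724 (0.1 mM final) and compound 10 min at room temperature, then stimulated with NKH477 (200nM […]) for 30 min. cAMP read by HTRF (665/620 nm).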

Assay [16] shares this target. As to the kind of experiment: Dopamine D2 receptor (DRD2) small molecule antagonists, cell-based qHTS assay (AID 1963595; active means well fitted inhibition curve with a large enough effect in the signal ratio in the repeat runs, with a control signal flat; the % refers to the signal ratio). In outline: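 DRD2-HEK293; 0.1 mM Ro20-1724; cpd 10 min RT; NKH477 200 nM + quinpirole 12 nM, 30 min RT; HTRF cAMP (cAMP-d2/anti-cAMP cryptate), 665/620 nm ratio after 1 h.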
Assay [17] in a line: cAMP Responsive Elements (CRE) small molecule antagonists, cell-based qHTS assay (AID 1963591; active means well fitted inhibition curve with a large enough effect in the signal ratio in the repeat runs, not every such curve was filed as active; the % refers to the signal ratio). In outline: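 Antagonist mode: test compounds are co-incubated with the adenylyl cyclase activator NKH477 (0.25 uM final) on CRE-bla HEK293T cells for 3 h at 37 °C, followed by LiveBLAzer substrate loading.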
Assay [18] has as its target Beta-2 adrenergic receptor (Homo sapiens) (UniProt P07550). As to the kind of experiment: Adrenergic beta2 receptor (ADRB2) small molecule agonists, cell-based qHTS assay (AID 1963593).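 Further: CHO cells stably overexpressing human ADRB2.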 Summed up:
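CHO cells stably over-expressing ADRB2 were plated overnight at 37C, then dosed with compounds plus a stimulation mix containing 100uM IBMX and 25uM Ro-20-1724 for 0.5hr at room temperature. cAMP was measured by HTRF competition, 1hr.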

The nature of assay [19]: cAMP Responsive Elements (CRE) small molecule agonists, cell-based qHTS assay (AID 1963590). Summed up: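 Agonist mode qHTS in CRE-bla HEK 293T cells: compounds dosed from DMSO for 3 h at 37 C/5% CO2, followed by LiveBLAzer B/G FRET substrate for 2 h at room temperature.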

Inconclusive results are not listed. Activity calls are given as the source filed them. Unless noted, the call rests on the fitted dose curve.

Muscarinic acetylcholine receptor M1 (Homo sapiens), sequence (P11229 whole entry, looked up): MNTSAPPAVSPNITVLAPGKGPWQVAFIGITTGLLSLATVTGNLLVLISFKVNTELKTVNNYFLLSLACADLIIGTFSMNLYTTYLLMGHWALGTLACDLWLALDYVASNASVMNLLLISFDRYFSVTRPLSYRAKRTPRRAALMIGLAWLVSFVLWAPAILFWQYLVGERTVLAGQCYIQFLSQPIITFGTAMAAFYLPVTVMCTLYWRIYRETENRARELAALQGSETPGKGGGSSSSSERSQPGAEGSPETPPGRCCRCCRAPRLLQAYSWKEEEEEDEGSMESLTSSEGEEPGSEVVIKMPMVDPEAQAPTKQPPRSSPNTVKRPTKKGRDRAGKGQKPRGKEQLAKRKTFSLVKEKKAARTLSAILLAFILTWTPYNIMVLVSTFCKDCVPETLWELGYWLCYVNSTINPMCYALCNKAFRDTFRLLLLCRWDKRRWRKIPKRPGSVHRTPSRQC
5-hydroxytryptamine receptor 2A (Homo sapiens), sequence (P28223 whole entry, looked up): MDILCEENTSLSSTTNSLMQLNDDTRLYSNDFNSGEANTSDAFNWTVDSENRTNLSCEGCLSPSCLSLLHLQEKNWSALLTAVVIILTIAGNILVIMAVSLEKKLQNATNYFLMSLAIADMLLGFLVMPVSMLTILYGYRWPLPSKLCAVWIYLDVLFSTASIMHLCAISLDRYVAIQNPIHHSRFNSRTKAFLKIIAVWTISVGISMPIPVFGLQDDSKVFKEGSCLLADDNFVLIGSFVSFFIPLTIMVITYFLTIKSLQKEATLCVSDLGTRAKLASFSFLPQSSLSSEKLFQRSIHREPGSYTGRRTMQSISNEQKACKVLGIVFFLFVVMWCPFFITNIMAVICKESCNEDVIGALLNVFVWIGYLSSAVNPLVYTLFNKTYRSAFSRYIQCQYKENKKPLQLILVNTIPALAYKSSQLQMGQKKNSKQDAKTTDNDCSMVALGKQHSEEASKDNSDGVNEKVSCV
D(2) dopamine receptor (Homo sapiens), sequence (P14416 whole entry, looked up): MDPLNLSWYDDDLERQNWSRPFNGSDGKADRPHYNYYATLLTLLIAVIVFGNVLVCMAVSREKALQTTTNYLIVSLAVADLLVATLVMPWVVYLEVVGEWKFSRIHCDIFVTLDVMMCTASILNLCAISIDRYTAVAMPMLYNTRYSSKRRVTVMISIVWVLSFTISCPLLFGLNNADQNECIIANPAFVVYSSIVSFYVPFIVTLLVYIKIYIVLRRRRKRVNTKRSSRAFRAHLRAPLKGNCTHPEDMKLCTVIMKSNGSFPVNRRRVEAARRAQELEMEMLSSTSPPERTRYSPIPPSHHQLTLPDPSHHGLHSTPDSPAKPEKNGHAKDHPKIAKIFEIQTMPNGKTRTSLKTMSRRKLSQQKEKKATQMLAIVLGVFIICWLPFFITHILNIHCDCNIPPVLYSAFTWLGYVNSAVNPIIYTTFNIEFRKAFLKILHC

Take `C/C(=C\C(C)CC(C)CC(C)C)C1CC(=O)OC1=O` (stereo not drawn): the Potency result in assay [1], in [2], in assay [3], in assay [6], in assay [7] and in assay [8] was “inactive” throughout. The Potency entry in [9], in assay [10], in [11], in [12], in assay [13] and in assay [14] was “inactive” in each case. Moreover, the Potency entry in assay [15] and in assay [16] was “inactive” in each case. Moreover, the outcome in [4] and in assay [5] was inactive.

As for `CCCCCCCCCCCCCCC1CO1` (stereo not drawn), the Potency result in [1], in assay [2], in assay [3], in assay [6], in assay [7] and in [8] was “inactive” each time. The Potency entry in [9], in assay [10], in assay [11], in assay [12], in assay [13] and in assay [17] was “inactive” in each case. Further, the Potency result in [14], in assay [18], in assay [15] and in [16] was “inactive” each time. Further, the outcome in assay [4] and in assay [5] was inactive.

Turning to `N=c1ccn2c(n1)O[C@H]1[C@H](O)[C@@H](CO)O[C@H]12`, the Potency result in assay [1], in assay [2], in [3], in [6], in [7] and in [8] was “inactive” each time. The Potency entry in assay [9], in assay [10], in assay [11], in assay [12], in assay [13] and in [19] was “inactive” each time. Besides, the Potency entry in assay [17], in assay [14], in [15] and in [16] was “inactive” each time. Moreover, the outcome in assay [4] and in assay [5] was inactive.

In the case of `CC(=O)OC(C)(C)Cc1ccccc1`, the Potency result in assay [1], in assay [2], in assay [3], in assay [6], in assay [7] and in assay [8] was “inactive” each time. Also, the Potency result in assay [9], in assay [10], in assay [11], in assay [12], in assay [13] and in [19] was “inactive” throughout. Besides, the Potency result in [17], in assay [14] and in assay [15] was “inactive” in each case. Further, the result in [4] and in [5] was inactive.

Regarding `CC(=O)O[C@@H]1C(=O)O[C@@H]2[C@H]1OC(=O)[C@@H]2OC(C)=O`, the Potency result in [1], in assay [3], in assay [6], in [7], in assay [8] and in [9] was “inactive” each time. Also, the Potency entry in assay [10], in assay [12], in assay [13], in assay [19], in [17] and in [14] was “inactive” each time. Besides, the Potency result in assay [18], in [15] and in assay [16] was “inactive” each time. Further, the Potency in assay [2] is 29.8 µM (active); in assay [11], 756 nM (active). Further, the outcome in assay [4] and in assay [5] was inactive.

As for `OC1(c2ccccc2)CCNCC1`, the Potency result in [1], in [2], in assay [3], in [6], in assay [7] and in [8] was “inactive” throughout. Further, the Potency result in [9], in assay [10], in [11], in assay [12], in assay [13] and in assay [19] was “inactive” in each case. Also, the Potency entry in assay [14], in [18], in assay [15] and in assay [16] was “inactive” throughout. Also, the outcome in [4] and in [5] was inactive.

Turning to `O=C1OC(=O)c2cccc3cccc1c23`, the Potency result in [1], in assay [3], in [6], in assay [7], in [8] and in assay [9] was “inactive” each time. Moreover, the Potency result in [10], in assay [11], in assay [12], in assay [13], in [19] and in assay [14] was “inactive” in each case. Moreover, the Potency result in [15] and in assay [16] was “inactive” each time. Also, in [2], the Potency is 27.6 µM (active). Moreover, the outcome in [4] and in assay [5] was inactive.
